This passage reports inhibition results from PubChem BioAssay AID651548 (Broad Institute, 2012).

SMILES strings stand for the structures. Where “and” joins values, the source holds several entries; their conditions need not be identical. Equal values may be shown once. Among all 57,000 compounds or so, about 200 (0.35%) were called active. Shown is part of a subset that was picked to be rich in actives. Unmarked numbers belong to inactive results.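 Rule for the calls: active = mean inhibition of replicates at least 50% and every single replicate also reaching 50%; inconclusive = mean inhibition at least 50% but some replicate falls below 50%; inactive = mean inhibition under 50%.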

Histone-lysine N-methyltransferase EZH2 (Homo sapiens), sequence (Q15910 whole entry, looked up): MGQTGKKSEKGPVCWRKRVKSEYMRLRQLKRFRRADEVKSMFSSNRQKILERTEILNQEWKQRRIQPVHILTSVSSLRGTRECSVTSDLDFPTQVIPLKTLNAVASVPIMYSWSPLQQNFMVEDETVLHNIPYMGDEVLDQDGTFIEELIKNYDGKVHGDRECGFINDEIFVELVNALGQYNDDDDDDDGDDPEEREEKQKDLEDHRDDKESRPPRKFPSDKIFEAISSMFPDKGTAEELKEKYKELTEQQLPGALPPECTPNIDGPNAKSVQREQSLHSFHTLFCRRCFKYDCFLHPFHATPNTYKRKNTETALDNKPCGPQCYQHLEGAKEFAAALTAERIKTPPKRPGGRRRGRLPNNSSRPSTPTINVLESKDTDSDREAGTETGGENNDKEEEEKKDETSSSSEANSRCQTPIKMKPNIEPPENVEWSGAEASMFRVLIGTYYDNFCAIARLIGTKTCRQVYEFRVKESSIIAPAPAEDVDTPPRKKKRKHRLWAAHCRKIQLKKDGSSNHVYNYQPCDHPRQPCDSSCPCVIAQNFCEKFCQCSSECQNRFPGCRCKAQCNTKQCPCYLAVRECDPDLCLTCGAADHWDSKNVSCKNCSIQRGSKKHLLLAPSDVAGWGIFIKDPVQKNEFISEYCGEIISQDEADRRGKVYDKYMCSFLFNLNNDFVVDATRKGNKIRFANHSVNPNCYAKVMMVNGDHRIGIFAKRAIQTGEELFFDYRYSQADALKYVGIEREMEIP

The assay addresses Histone-lysine N-methyltransferase EZH2 (Homo sapiens) (UniProt Q15910). Briefly: EZH2/PRC2 methyltransferase inhibitors, primary screen, biochemical, DELFIA time-resolved fluorescence, single point (AID 651548).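 Note: dimethyl H3K27 on biotinylated H3 21-44 peptide detected by antibody; plate controls were median neutral control wells for no effect and median positive control wells for full effect.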 Particulars: PRC2 H3K27 methylation, DELFIA TRF, 1 h; at 12.5 µM; stronger effect = higher value.
With `CCCNC(=O)N1C[C@@H](C)[C@@H](OC)CN(C)C(=O)c2ccc(NC(=O)CCC)cc2OC[C@H]1C`, the inhibition was -3.61%. With `COc1ccc(CNC(=O)C[C@H]2CC[C@H](NC(=O)Nc3ccc4c(c3)OCO4)[C@H](CO)O2)cc1`, the inhibition was 13.2%. Under `C[C@@H]1CN([C@@H](C)CO)C(=O)c2cc(C3=CCCC3)cnc2O[C@H]1CN(C)C(=O)c1ccccn1` stands -1.13%. Turning to `CO[C@@H](CN(C)S(=O)(=O)c1ccc(C)cc1)[C@@H](C)CN([C@@H](C)CO)S(=O)(=O)c1cccc(Cl)c1`, the inhibition was 9.64%. For `C[C@@H]1CN([C@H](C)CO)S(=O)(=O)c2ccc(C#CCN(C)C)cc2O[C@@H]1CN(C)C(=O)C1CCCCC1`, the inhibition is 1.46%. With `CC1=CCC(C(C)(C)O[C@@H]2O[C@H](COC(=O)c3cc(O)c(O)c(O)c3)[C@@H](O)[C@H](O)[C@H]2O)CC1` (stereo not given in full), the inhibition is 91.8% (active).

Turning to `C[C@@H]1CN([C@H](C)CO)S(=O)(=O)c2ccc(C#CC3CCCCC3)cc2O[C@H]1CN(C)C(=O)Cc1ccncc1`, the inhibition is -42.6% and -20.9%. For `CCC(=O)N1C[C@@H](C)[C@H](OC)CN(C)C(=O)c2ccc(NC(=O)NC(C)C)cc2OC[C@H]1C`, the inhibition is 5.57%. As for `O=C(C[C@@H]1C[C@@H]2c3cc(NC(=O)Nc4ccc(F)cc4)ccc3O[C@@H]2[C@H](CO)O1)NCC(F)(F)F`, the inhibition was -13.1%. As to `COc1ccccc1C(=O)Nc1ccc2c(c1)C(=O)N(C)C[C@@H](OC)[C@@H](C)CN(C)[C@H](C)CO2`, the inhibition is 1.85%.

Take `COc1ccccc1-c1cn(CC[C@H]2CC[C@@H](NC(=O)Cc3ccccn3)[C@@H](CO)O2)nn1`: the inhibition was 9.32%. Turning to `O=S(=O)(N[C@@H]1CC[C@@H](CCn2cc(-c3ccccn3)nn2)O[C@@H]1CO)c1cccc(Cl)c1`, the inhibition is 1.97%.

For `C[C@H](CO)N1C[C@H](C)[C@@H](CN(C)C(=O)c2cccc(F)c2)Oc2cc(-c3cncnc3)ccc2S1(=O)=O`, the inhibition is 14.3% and -4.79%. Under `COCC(=O)N(C)C[C@@H]1Oc2ncc(-c3ccccc3OC)cc2C(=O)N([C@@H](C)CO)C[C@@H]1C` stands 16.6%; under `COCC#Cc1cnc2c(c1)C(=O)N([C@H](C)CO)C[C@H](C)[C@H](CN(C)C(=O)Nc1cc(F)ccc1F)O2`, 0.676%. Under `O=C(C[C@H]1C=C[C@H](NC(=O)c2cccc(F)c2)[C@@H](CO)O1)NCc1ccc(Oc2ccccc2)cc1` stands -0.132%; under `Cc1ccc(S(=O)(=O)N[C@@H]2CC[C@H](CCn3cc(-c4cccc(F)c4)nn3)O[C@@H]2CO)cc1`, -11.1%; under `O=C(C[C@H]1C[C@@H]2c3cc(NC(=O)C4CCC4)ccc3O[C@@H]2[C@@H](CO)O1)NCCN1CCCCC1`, 1.25%. Under `CCCNC(=O)N(C)C[C@H]1Oc2cc(-c3ccncc3)ccc2S(=O)(=O)N([C@H](C)CO)C[C@@H]1C` stands 2.1%; under `COCCNC(=O)C[C@H]1CC[C@H](NS(=O)(=O)c2ccc(C)cc2)[C@@H](CO)O1`, -9.8%; under `O=C(C[C@@H]1C=C[C@H](NC(=O)Nc2ccc(C(F)(F)F)cc2)[C@H](CO)O1)NCc1cccc(F)c1`, -12.8%. On to `C[C@@H]1CN([C@@H](C)CO)C(=O)c2cc(Br)cnc2O[C@H]1CN(C)Cc1ccc(-c2ccccc2)cc1`, for which the inhibition is 32.3%. As to `CC(C)NC(=O)N(C)C[C@@H]1Oc2cc(C#C[C@H](C)O)ccc2S(=O)(=O)N([C@@H](C)CO)C[C@H]1C`, the inhibition was 8.88%. On to `C[C@@H]1CN([C@@H](C)CO)C(=O)c2cc(C#CC3CCCCC3)cnc2O[C@@H]1CN(C)Cc1cncnc1`, for which the inhibition was -2.95%.

Take `CCCNC(=O)Nc1ccc2c(c1)OC[C@@H](C)N(CCC)C[C@H](C)[C@@H](OC)CN(C)C2=O`: the inhibition is 0.898%. As to `C[C@H]1CN([C@@H](C)CO)C(=O)c2cccc(NC(=O)Nc3ccccc3)c2O[C@H]1CN(C)Cc1ccc(C(F)(F)F)cc1`, the inhibition was -14.8%. Turning to `COc1cccc(C(=O)Nc2ccc3c(c2)OC[C@H](C)N(C(C)=O)C[C@@H](C)[C@@H](OC)CN(C)C3=O)c1`, the inhibition was 6.08%. For the molecule `CCC(=O)N1C[C@@H](C)[C@H](OC)CN(C)C(=O)c2ccc(NC(=O)c3cc(C)on3)cc2OC[C@H]1C`, the inhibition was 7.38%. As for `C[C@@H](NC(=O)C[C@H]1C[C@@H]2c3cc(NC(=O)c4ccc5c(c4)OCO5)ccc3O[C@@H]2[C@@H](CO)O1)c1ccccc1`, the inhibition is -6.67%.

Regarding `O=C(C[C@@H]1C[C@@H]2c3cc(NS(=O)(=O)c4ccc(F)cc4)ccc3O[C@@H]2[C@H](CO)O1)NCc1cc(F)ccc1F`, the inhibition is 17%. Consider `CCC(=O)Nc1ccc2c(c1)C(=O)N(C)C[C@H](OC)[C@@H](C)CN(C(=O)c1cnccn1)[C@@H](C)CO2`, for which the inhibition was 11.1%. `COCC(=O)Nc1ccc2c(c1)OC[C@H](C)N(Cc1ccccc1OC)C[C@@H](C)[C@@H](OC)CN(C)C2=O`: the inhibition is -9.26%. `CN(C)C(=O)C[C@H]1CC[C@H](NC(=O)NC2CCCC2)[C@@H](CO)O1`: the inhibition is 6.6%.

In the case of `C[C@H](NC(=O)C[C@@H]1C[C@@H]2c3cc(NC(=O)Nc4ccc(C(F)(F)F)cc4)ccc3O[C@@H]2[C@H](CO)O1)c1ccccc1`, the inhibition was -10.9%.

On to `CC(C)C#Cc1ccc2c(c1)O[C@H](CN(C)CC1CCOCC1)[C@@H](C)CN([C@H](C)CO)S2(=O)=O`, for which the inhibition was 0.383%.

Take `CO[C@@H]1CN(C)C(=O)c2cc(NC(=O)c3ccccc3F)ccc2OC[C@H](C)N(C(C)=O)C[C@@H]1C`: the inhibition was -5.74%. Under `CO[C@@H]1CN(C)C(=O)c2cc(NS(=O)(=O)c3ccc(Cl)cc3)ccc2OC[C@H](C)NC[C@@H]1C` stands 3.36%; under `CO[C@@H]1CN(C)C(=O)c2cc(NC(=O)c3ccc(F)cc3)ccc2OC[C@H](C)NC[C@@H]1C`, 8.13%; under `C[C@@H]1CN([C@@H](C)CO)C(=O)c2c(c3ccccc3n2C)-c2ccccc2CO[C@H]1CN(C)C(=O)N[C@H](C)c1ccccc1`, -0.352%. On to `CC(C)NC(=O)N[C@@H]1CC[C@H](CC(=O)NC2Cc3ccccc3C2)O[C@H]1CO`, for which the inhibition is -19.2%.
